Results as given in PubChem BioAssay AID1445 (SRMLSC, 2008).
About 910 (0.41%) of roughly 220,000 compounds were called active.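 Rule for the calls: active = primary inhibition above the hit cutoff, then over 50% inhibition at one or more dose response concentrations (cut at about 23% in these data, passing the limit was not always enough); inconclusive = conflicting primary data, or primary hits not chosen for dose response; inactive = low primary inhibition, or under 50% at every dose.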 The sample as a whole holds a higher share of actives than the screen did. Potency and affinity values are given separately.

Each compound was assayed against Aminopeptidase N (Plasmodium falciparum (isolate 3D7)) (UniProt O96935) (assay: malaria alanyl aminopeptidase activity blockers – biochemical, fluorogenic H-Leu-NHMec substrate, 1536-well (AID 1445;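 note: plate controls were DMSO full reaction for no effect and no enzyme background for full effect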)). Settings: recombinant M1AAP, H-Leu-NHMec fluorogenic kinetic assay; at 30 µM, hits give high values unless noted.
Aminopeptidase N (Plasmodium falciparum (isolate 3D7)), sequence (O96935 whole entry, looked up): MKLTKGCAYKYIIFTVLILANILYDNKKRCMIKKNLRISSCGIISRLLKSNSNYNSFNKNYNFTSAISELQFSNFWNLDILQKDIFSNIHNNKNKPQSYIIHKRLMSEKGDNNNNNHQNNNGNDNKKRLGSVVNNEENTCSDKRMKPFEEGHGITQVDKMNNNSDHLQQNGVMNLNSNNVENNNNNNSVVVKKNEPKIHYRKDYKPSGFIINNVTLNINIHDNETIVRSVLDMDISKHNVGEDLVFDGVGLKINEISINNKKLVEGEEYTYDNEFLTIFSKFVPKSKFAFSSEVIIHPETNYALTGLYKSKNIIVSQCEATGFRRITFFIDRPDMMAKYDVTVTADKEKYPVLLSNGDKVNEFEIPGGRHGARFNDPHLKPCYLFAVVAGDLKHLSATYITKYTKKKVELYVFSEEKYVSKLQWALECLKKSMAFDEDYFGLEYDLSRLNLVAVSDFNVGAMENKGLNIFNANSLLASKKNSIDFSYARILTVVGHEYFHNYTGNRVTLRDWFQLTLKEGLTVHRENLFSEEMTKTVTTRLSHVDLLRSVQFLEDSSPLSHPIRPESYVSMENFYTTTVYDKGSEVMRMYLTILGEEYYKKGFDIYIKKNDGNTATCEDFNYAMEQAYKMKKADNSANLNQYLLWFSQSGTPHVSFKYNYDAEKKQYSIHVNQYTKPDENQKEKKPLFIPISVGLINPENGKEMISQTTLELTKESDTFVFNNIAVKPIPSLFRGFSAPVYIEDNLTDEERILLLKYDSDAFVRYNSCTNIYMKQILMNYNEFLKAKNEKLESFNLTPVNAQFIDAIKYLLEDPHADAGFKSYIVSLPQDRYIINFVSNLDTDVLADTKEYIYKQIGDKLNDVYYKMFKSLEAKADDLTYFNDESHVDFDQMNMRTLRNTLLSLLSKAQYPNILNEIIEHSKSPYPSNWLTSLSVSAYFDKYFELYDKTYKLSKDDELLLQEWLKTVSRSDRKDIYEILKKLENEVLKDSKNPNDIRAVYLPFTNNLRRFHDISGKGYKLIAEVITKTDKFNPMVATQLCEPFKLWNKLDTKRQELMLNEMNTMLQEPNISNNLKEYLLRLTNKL

inhibition, inactive:
CCc1cc2c3c(c(=O)oc2cc1O)CCCC3 22.5%
O=C(O)c1ccccc1Nc1ccc(OC(F)F)cc1 2.47%
CCc1nnc(NS(=O)(=O)c2ccc(NC(=S)NC(=O)c3ccc(F)cc3)cc2)s1 22.7%
O=C(CSc1nnnn1-c1cccc2ccccc12)NC(C(=O)O)(c1ccccc1)c1ccccc1 23.1%
C=CCn1c(SCC(=O)NC23CC4CC(CC(C4)C2)C3)nc2cc(C(=O)O)ccc2c1=O 2.59%
CCOP(=O)(OCC)c1nc(-c2cccc3ccccc23)oc1N1CCCCC1 15.6%
O=S(=O)(Nc1nccs1)c1ccc(Cl)cc1 -5.71%
CCOC(=O)Cc1cc(=O)n2[nH]c(-c3ccc(Cl)cc3)cc2n1 7.9%
Cc1cc(Cl)c2ccc(Cl)cc2n1 0.44%
O=C1NC(=S)N/C1=C/c1cccc([N+](=O)[O-])c1 1.79%
COc1ccc(Cl)cc1NC(=O)CNc1ccccc1CN(C)C1CCCCC1 10.4%
Cc1ccc(N(C(=O)C2CCC(=O)N2)C2(C(=O)NC3CCCCC3)CCCCC2)cc1 (stereo unspecified) 3.72%
CCN(CC)C(=O)c1ccc(-c2cccs2)s1 2.09%
CC(=O)Nc1cccc(NC(=O)C2CCCN2C(=O)Nc2ccccc2C)c1 (stereo unspecified) -3.25%
CC/C(=C\C1CCCCC1)C(NP(=O)(c1ccccc1)c1ccccc1)c1ccccc1 (stereo unspecified) 5.64%
CCOc1ccc(N2C(=O)C(=O)/C(=C(/O)c3ccccc3)C2c2ccccc2[N+](=O)[O-])cc1 (stereo unspecified) 5.86%
O=C(CSc1nc2ccccc2nc1SCC(=O)N1CCOCC1)N1CCOCC1 6.36%
FC(F)(F)c1cc(-c2cccs2)nc2ncnn12 14.3%
CCOc1cc(/C=C2\SC(=O)N(CC(=O)Nc3ccccc3F)C2=O)cc([N+](=O)[O-])c1O 13.2%
CCOC(=O)c1cc(C(=O)c2ccccc2O)cn2c(=O)c3c(C)c(C)sc3nc12 13.9%
O=c1[nH]c2ccc(NC(=S)NCc3ccccc3)cc2[nH]1 -4.38%
CCOc1ccc(C(=O)N(CN2CCCC2=O)c2ccccc2)cc1 2.27%
CCCCc1ccc(NC(=O)C(C)CC)cc1 (stereo unspecified) 1.58%
CCC(=O)N1CCCn2c1nc1ccccc12 0.87%
CS(=O)(=O)N1CCN(c2ccc(NC(=S)NC(=O)c3ccccc3[N+](=O)[O-])cc2)CC1 2.8%
Cc1ccc(N2CC(C(=O)Nc3cccnc3)CC2=O)cc1 (stereo unspecified) -4.99%
